In PubChem BioAssay (NCATS) one finds max response, Potency and outcome data, which are given here for 20 compounds.

Inconclusive results are not listed. Where a structure was tested more than once in an assay, its records may differ in their call. A number with no mark means an inactive call. Active and inactive are the calls of the source. The call rests on the fitted dose curve; in most records, active means well fitted inhibition curve with a large enough effect; inconclusive means small, poorly fitted or top-dose-only effect; inactive means flat fitted curve, though single readings scatter.

What all share (assay): Cytotoxic Profiling of Annotated Libraries Using Quantitative High-Throughput Screening (AID 1296008); further: nearly all actives have a fitted effect of over 60% in size
Common to all, as to conditions: Five cell lines viability, CellTiter-Glo ATP luminescence, 48-72 h; max response: stronger effect = lower value
(ATP-based viability assays read luminescence as a measure of living cells.)

Assay [1] concerns CRL-7250. In short, it runs like this: (§1)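 Cells exposed to compounds for 48 or 72 hr at 37 degrees Celsius. Viability read as ATP-coupled luminescence with CellTiter-Glo after 10 min at room temperature.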
In assay [2] the test system is HEK293. In short, it runs like this: as §1
The subject of assay [3] is HaCat. The essentials:
as §1

Assay [4] has as its system KB-3-1. In short, it runs like this: as §1
For assay [5], the system named is NIH3T3. In short, it runs like this:
as §1
On the % scale 0 is the no-effect control and ±100 the full control effect; potency means the concentration at half of the fitted maximal effect.

`O=C(O)c1cc2cccc([N+](=O)[O-])c2[nH]1`: the max response in assay [1] was -12.6%; in assay [2], 2.87%; in assay [3], -11.1%; in assay [4], 5.58%.
On to `Nc1ccc(/C=C/C(=O)NCc2cc3cc(-c4ccc(C(=O)N5CCC(F)(F)CC5)cc4)cc(-c4ccc(F)cc4)c3o2)cn1`, for which the Potency in assay [1] is 3.66 µM (active); in assay [2], 0.58 µM (active); in assay [3] it was 5.17 µM (active); in assay [4] it was 0.92 µM (active).
Taken in the same sequence, the figures for `C[C@@H]1C[C@@H]2O[C@H]2/C=C\C=C\C(=O)Cc2c(Cl)c(O)cc(O)c2C(=O)O1` were 4.53 µM (active), 0.286 µM (active), 3.6 µM (active) and 2.27 µM (active).
As for `O=C(CC(c1ccccc1)c1ccccc1)N1CCN(C(c2ccccc2)c2ccccc2)CC1`, the max response is -24.4% in assay [1] and -29% in assay [3]. The Potency is 20.6 µM (active) in assay [2] and 18.4 µM (active) in assay [4].
In the case of `COc1cccc(-c2cc(NCc3ccc4c(c3)OCO4)nc(N)n2)c1`, the values for the Potency in assay [1], in assay [2] and in assay [4] were 0.92 µM (active), 0.184 µM (active) and 0.231 µM (active), respectively. The max response in assay [3] was -46.3%.
Consider `CC(=O)C12OC(C)(C)OC1CC1C3CCC4=CC(=O)C=CC4(C)C3(F)C(O)CC12C` (stereo unspecified), for which the max response is -7.35% in assay [1], -19.2% in assay [2] and -3.19% in assay [3]. In assay [4], the result was inactive.
Turning to `CCOc1cc(C(=O)N2CCC(N3CCN(C)CC3)CC2)ccc1Nc1ncc2c(n1)N(C1CCCC1)c1ccccc1C(=O)N2C`, the Potency in assay [1] was 10.3 µM (active); in assay [2], 11.6 µM (active); in assay [4] it was 23.1 µM (active). The max response in assay [3] was -1.5%.
`CC1=C(C(=O)OCc2ccccc2)C(c2ccc(-c3ccccc3)cc2)NC(=O)N1CCCCCC(=O)O` (stereo unspecified): the max response in assay [1] is -0.424%; in assay [2], -21.5%; in assay [3], -18.2%. Also, the compound was classed as inactive in assay [4].
Take `CCCCNc1ccc(-c2ccc(CN3CCOCC3)cn2)c(NC2CCC(O)CC2)c1` (stereo unspecified): the result in assay [1] was inactive. The max response was -7.2% in assay [2], -2.49% in assay [3] and -18.8% in assay [4].
For `COc1ccc2nc(S(=O)(=O)Cc3ncc(C)c(OC)c3C)[nH]c2c1`, the max response was -21.3% in assay [1], -8.8% in assay [3] and -6.6% in assay [4]. In addition, the Potency in assay [2] was 16.4 µM (active).
For `COC(=O)CCSCc1ccc(-c2onc(C)c2NC(=O)OC(C)c2ccccc2Cl)cc1` (stereo unspecified), the max response was -4.23% in assay [1], -7.48% in assay [2] and -24.6% in assay [3]. In addition, the compound was called inactive in assay [4].
Regarding `CN(C)C/C=C/C(=O)Nc1cc2c(Nc3ccc(F)c(Cl)c3)ncnc2cc1OC1CCOC1` (stereo unspecified), the Potency in assay [1] was 11.6 µM (active); in assay [2] it was 5.8 µM (active); in assay [3], 0.517 µM (active); in assay [4] it was 5.17 µM (active).
For the compound `CC(C)(C)Nc1nc(Nc2ccc(C(N)=O)cc2)cc(N)c1C#N`, the Potency was 13 µM (active) in assay [1], 1.64 µM (active) in assay [2] and 5.8 µM (active) in assay [4]. Further, in assay [3], the max response is -5.65%.
Regarding `CN(CCc1ccc(Nc2ncc(-c3cccnc3)s2)cc1)Cc1ccccc1`, the max response in assay [1] is -10.2%; in assay [3], -1.85%; in assay [4], -12.1%. For the same compound, in assay [2], the Potency is 7.31 µM (active).
As for `Cc1cc2c(F)c(Oc3ncnn4cc(OCC(C)O)c(C)c34)ccc2[nH]1` (stereo unspecified), the max response is -24.6% in assay [1], -0.656% in assay [3] and -12.6% in assay [4]. Moreover, in assay [2], the Potency was 5.8 µM (active).
Consider `C=C1[C@@H]2CC[C@@H]3[C@@](CCC4C(C(=O)O)(C(=O)O)C[C@@H](O[C@@H]5O[C@H](CO)[C@@H](O)[C@H](O)[C@H]5OC(=O)CC(C)C)C[C@]43C)(C2)[C@H]1O` (stereo partly specified), for which the max response in assay [1] was -6.97%; in assay [2], -0.701%; in assay [3] it was 2.26%. The compound was called inactive in assay [4].
For `CCOc1cc(C)c(Cl)cc1S(=O)(=O)n1cnc2ccccc21`, the max response was -6.19% in assay [1], -19.4% in assay [2] and -29.2% in assay [3]. The result in assay [4] was inactive.
Consider `CO[C@H]1/C=C\O[C@@]2(C)Oc3c(C)c(O)c4c(O)c(c5c(nc6cc(C)ccn65)c4c3C2=O)NC(=O)/C(C)=C\C=C/[C@H](C)[C@H](O)[C@@H](C)[C@@H](O)[C@@H](C)[C@H](OC(C)=O)[C@@H]1C`, for which the max response in assay [1] was -2.8%; in assay [2], -17.1%; in assay [3], -2.81%; in assay [4], 9.37%.
`NC(=O)[C@H]1CCS[C@@H]2C[C@]3(CCCN3C(=O)Cc3ccc(NC(=O)COc4ccc(Cl)cc4Cl)cc3)C(=O)N12`: the figures for the max response in assay [1] and in assay [3] were -14.3% and -24.7%, respectively. In addition, the Potency in assay [2] was 7.41 µM (active); in assay [3], 18.6 µM (active); in assay [5], 11.7 µM (active).
With `FC(F)(F)c1cc(-c2ncn(/C=C\c3nnco3)n2)cc(C(F)(F)F)c1`, the max response is -13.3% in assay [1], -20% in assay [3] and -19.3% in assay [4]. In addition, the Potency in assay [2] is 3.26 µM (active).
